Screens (PubChem)
The list is not random: actives were taken first. Their share in the collection is about 5.9%.
rCAG RNA binder: binders of r(CAG) RNA repeats, primary screen, biochemical, fluorescence. r(CAG) RNA repeat, TO-PRO-1 dye displacement fluorescence. inhibition, % at 3 µM. 1.3% of 370,000 active;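 active = inhibition above the plate cutoff, the mean of all test compounds on that plate plus 3 SD, cut at about 35% in these data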;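 also: 0% = DMSO alone and 100% = 100 µM mitoxantrone as full dye displacement; higher means more dye released from RNA so lower well fluorescence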
ALR H2O2 inh: inhibitors of human ALR sulfhydryl oxidase, primary screen, biochemical, H2O2 detection, HRP-luminol luminescence, single point; purified ALR, DTT oxidation; inhibition, % (concentration not given with the values); FAD-linked sulfhydryl oxidase ALR (Homo sapiens), P55789; AID 485317, 2010; 3.8% of 290,000 active;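 active = mean replicate inhibition above about 79%, with every replicate also reaching it, limit read from the data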
Target sequence (P55789 whole entry, looked up): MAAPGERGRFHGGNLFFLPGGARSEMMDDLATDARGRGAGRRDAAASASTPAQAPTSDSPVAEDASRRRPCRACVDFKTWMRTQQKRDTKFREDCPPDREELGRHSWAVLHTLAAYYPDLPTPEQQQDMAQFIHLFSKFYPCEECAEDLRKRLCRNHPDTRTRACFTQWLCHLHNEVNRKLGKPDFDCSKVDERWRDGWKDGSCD
Rtt109 HAT inh: inhibitors of C. albicans Rtt109/Vps75 HAT, primary screen, biochemical, ThioGlo CoA-SH fluorescence, plate reader; purified Rtt109/Vps75, 4 h; inhibition, % at 34.9 µM; Histone acetyltransferase RTT109 (Candida albicans (strain SC5314 / ATCC MYA-2876)), …; AID 540336, 2011; 0.16% of 330,000 active;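 active = inhibition of at least 50% in every replicate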
PRMT1 inh: PRMT1 methyltransferase inhibitors, primary screen, biochemical, fluorescence polarization; 1.3% of 370,000 active; Protein arginine N-methyltransferase 1 (Homo sapiens), Q99873; inhibition, % at 2.79 µM; recombinant PRMT1, activity-based probe fluorescence polarization;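 active = inhibition above about 21% made by adding two undisclosed values, limit read from the data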
Target sequence (Q99873 whole entry, looked up): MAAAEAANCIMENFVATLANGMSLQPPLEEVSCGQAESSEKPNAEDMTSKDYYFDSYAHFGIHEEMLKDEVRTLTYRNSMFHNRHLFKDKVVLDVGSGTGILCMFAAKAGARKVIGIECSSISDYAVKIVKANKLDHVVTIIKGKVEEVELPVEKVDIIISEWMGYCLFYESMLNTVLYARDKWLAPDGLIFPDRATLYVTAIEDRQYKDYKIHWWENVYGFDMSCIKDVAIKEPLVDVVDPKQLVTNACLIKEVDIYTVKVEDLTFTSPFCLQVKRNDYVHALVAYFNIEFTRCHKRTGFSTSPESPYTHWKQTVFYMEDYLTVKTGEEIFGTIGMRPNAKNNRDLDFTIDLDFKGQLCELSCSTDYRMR
ABHD5 PLIN5 PPI: ABHD5-PLIN5 interaction inhibitors, primary screen, cell lysate, split luciferase complementation, luminescence | inhibition, % at 4 µM | Perilipin-5 (Homo sapiens) + 1-acylglycerol-3-phosphate O-acyltransferase ABHD5 (Homo … | AID 602281, 2012 | 0.78% of 360,000 active | Split G. princeps luciferase complementation, 4 h;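 active = inhibition above the mean inhibition across every tested compound plus 3 SD, cut at about 22% in these data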;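 also: 0% = DMSO only wells and the 100% control is not disclosed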
LANA-H2B inh: blockers of LANA interaction with H2A/H2B – biochemical, FP readout, HTS, primary screen; Protein LANA1 (Human herpesvirus 8 type P (isolate GK18)), Q9QR71; cell-free LANA-H2A/H2B peptide, fluorescence polarization; inhibition, % (no concentration beside the values); 0.6% of 320,000 active; AID 2629, 2010; in the data active = inhibition mostly above about 10%, no sharp cut-off; inactive = mostly below about 6.7%
* = called active by the depositor; · = no result shown.

SMILES	rCAG RNA binder	ALR H2O2 inh	Rtt109 HAT inh	PRMT1 inh	ABHD5 PLIN5 PPI	LANA-H2B inh
Cc1[nH]c2ccccc2c1C(C[N+](=O)[O-])c1cccc(O)c1 (stereo not given)	2.3	98.0*	11.6	-1.7	4.1	-0.1
O=c1[nH]c(=O)c2nnc(N/N=C\c3ccc(O)cc3)nc2[nH]1	3.4	99.2*	8.5	-2.5	2.0	1.3
Cc1ccc2nc(-c3ccc(O)c(O)c3)cn2c1	4.0	98.8*	7.3	1.7	-2.8	-2.2
COc1cccc(N2CCN(Cc3cccnc3)CC2)c1	-2.4	91.5*	-2.7	-2.0	2.3	2.6
CC(=O)Nc1ccc(SC[C@H](C)CN2CC[C@H](C(C)(C)C)CCC2=O)cc1	0.1	99.2*	7.4	23.8*	-10.1	-4.4
Cc1c(-c2ccccc2)nc2ccccc2c1C(=O)Oc1ccc([N+](=O)[O-])cc1	7.4	-2.1	1.4	1.9	6.9	-0.6
CN(Cc1ccccc1)C(=O)CN1CCN(S(=O)(=O)c2ccccc2F)CC1	0.7	·	·	-2.5	-9.2	·
COC(=O)c1ccc(-n2c(CCC(=O)O)ccc2-c2ccc(C)cc2)cc1	·	62.9	0.7	·	6.9	-3.1
CC1=C(C(=O)Nc2cc(-c3cccc(F)c3)[nH]n2)C2(CCCCC2)OC1=O	5.7	85.8*	-9.5	4.0	-12.3	-2.4
COC(=O)c1ccc(NC(=O)CSC2=NCCN2)cc1	-2.3	98.9*	-0.9	62.5*	2.6	0.6
C=C1C(=O)C=C2CN(C(=O)c3ccccc3)[C@@](Cc3ccc(F)cc3)(C(=O)OC)[C@@H]12	·	45.8	11.8	·	74.9*	-2.4
COc1cccc(CN2CC(C(=O)N(C)Cc3ccc(C)cc3)CCC2=O)c1 (stereo not given)	-9.2	-6.1	2.8	1.6	-2.9	13.9*
CCOC(=O)c1nn(-c2ccc(C)c(C)c2)cc1O	0.5	97.3*	2.2	0.3	0.5	1.5
O=C(/C=C/c1ccc(O)c(O)c1)NC(=O)c1ccccc1O	7.3	96.2*	8.9	12.5	8.8	5.6
CNCc1ccccc1Sc1ccc(O)c(O)c1	9.7	98.7*	13.2	65.7*	23.0*	·
COc1ccc(NC2CCCN(C(=O)CSc3ccccc3)C2)cc1OC (stereo not given)	-2.6	-15.6	-5.0	0.8	-1.5	-1.0
COc1ccc(C(=O)c2ccc(Br)cc2)cc1	-2.8	-1.8	0.8	-1.9	-6.9	0.6
c1ccc2c(c1)-c1ccccc1C2N1CCOCC1	0.0	·	-2.5	24.5*	-1.9	·
CCc1ccc(N2CC(C(=O)NC3CCCCC3C)CC2=O)cc1 (stereo not given)	-4.7	-0.9	5.9	1.9	-1.6	-8.3
Cc1c(CCCl)c(Cl)n2c(nc3ccccc32)c1C#N	-0.4	·	-8.9	-4.2	10.6	·
COc1ccc(-n2c(SCC(=O)Nc3ccc(C)cc3)nc(O)c(Cc3ccccc3)c2=O)cc1	23.8	98.3*	1.2	6.6	-1.0	1.5
O=C(O)c1ccccc1NSc1ccccc1[N+](=O)[O-]	23.4	-33.1	10.3	15.2	6.1	0.5
Cc1ccccc1CN1C(=O)CSCC1(C)C(=O)Nc1ccc2c(c1)OCCO2 (stereo not given)	3.9	·	·	4.8	-3.7	·
O=C(O)c1ccc(Cl)cc1NC(=O)C1CCCO1 (stereo not given)	2.0	-2.1	-1.9	-0.6	-1.6	1.2
Cc1cc(OCC(=O)NC2CC2)c2c(C)cc(=O)oc2c1	·	-31.8	-28.7	·	5.9	12.7*
SMILES	rCAG RNA binder	ALR H2O2 inh	Rtt109 HAT inh	PRMT1 inh	ABHD5 PLIN5 PPI	LANA-H2B inh
COC(=O)c1ccc(Cn2ccc3ccc(-c4ccc5ccn(C(=O)c6ccc(C)cc6)c5c4)cc32)cc1	13.8	·	·	-4.3	·	·
CCCCCCN1C[C@H](n2cc(COC(=O)c3ccccc3)nn2)[C@@H](O)C[C@@H]1c1ccc(C)cc1	3.8	·	·	3.1	-14.1	·
COc1cccc(CNc2nc3ccccc3n2CCN2CCCCC2)c1OC	-6.0	98.6*	0.3	-1.0	13.2	-1.6
CCCc1cn(S(=O)(=O)c2ccc(OC)cc2OC)nc1N	6.9	98.0*	18.6	3.1	1.8	0.3
CC(C)C(=O)N[C@@H]1c2ccccc2CC[C@@H]1O	3.2	·	2.4	2.3	1.8	·
CCc1c(C)sc(NC(=O)c2ccco2)c1C(=O)N1CCOCC1	-1.6	20.0	0.7	2.0	-4.2	1.7
CCOc1ccc(-c2csc(NNC3=NCCCCC3)n2)cc1	5.5	98.9*	14.3	18.1	-19.5	4.3
CCc1nc(SCC(=O)Nc2ccccc2OC)c2c(C)c(C)sc2n1	1.6	0.6	-5.3	0.4	-0.5	-3.4
COc1ccc(NCC(=O)N/N=C/C2CCCCC2)cc1	4.8	92.1*	13.8	-0.4	2.2	8.4
CN(C)C1CN(Cc2cn(Cc3ccc(C(F)(F)F)cc3)nn2)S(=O)(=O)C1 (stereo not given)	0.7	·	·	-2.4	-1.1	·
c1coc(-c2nnc3n2N=C(c2ccc4c(c2)OCO4)CS3)c1	3.6	·	·	2.3	·	·
O=C(CSc1nnc(-c2cnccn2)n1Cc1ccco1)c1ccccc1	7.2	87.2*	8.4	-1.5	5.4	-2.5
O=C(C1CCN(S(=O)(=O)c2cccs2)CC1)N1CCN(c2ccccc2)CC1	-0.1	84.2*	11.8	-1.0	7.1	4.0
OCc1cccc(-c2cnc3c(Nc4cccc(OC(F)(F)C(F)F)c4)nccn23)c1	4.8	·	·	0.8	-4.3	·
O=C1CC(c2ccccc2)Sc2ccccc2N1 (stereo not given)	1.4	93.7*	-6.3	-0.1	-0.4	-0.5
CCc1ccc(NC(=O)CSc2nc(=O)n(CCCN3CCOCC3)c3c2CCCC3)cc1	-8.2	98.2*	2.4	0.6	5.5	1.7
C=CCN1C(=O)[C@@H](CC(=O)NCCCOC)[C@]2(C(=O)OCC)CCCCC/C=C/12	1.1	·	·	2.2	·	·
COc1ccc(-c2nc(CN3CCN(Cc4cccc(Cl)c4)CC3)c(C)o2)cc1	-2.8	-1.9	-0.6	1.3	-0.7	1.4
Cc1ccc(C(=O)NC(=C(Cl)Cl)S(=O)(=O)c2ccccc2)cc1	0.3	67.3	1.9	0.8	0.0	14.3*
Cc1ccc(-c2nc(CS(=O)(=O)CC(=O)N3CCN(C)CC3)c(C)o2)cc1	-6.5	45.0	-1.5	-10.7	1.6	5.5
CCCCNc1c2c3c(cccc3n(C)c1=O)C(=O)c1ccccc1-2	·	-6.1	-2.3	·	-0.8	22.8*
CCCCNC(=O)C1(C)CCN1C(=O)c1cc(F)ccc1C (stereo not given)	-0.3	·	·	6.3	2.5	·
N#CC1=C(SCc2ccccc2)NC(=O)CC1c1ccco1 (stereo not given)	7.2	99.8*	9.1	3.4	3.9	-5.9
COc1ccc(N2CCN(c3nc(C)c(C)c(=O)[nH]3)CC2)cc1	-1.9	16.0	-3.5	-1.1	-4.0	1.2
